Results reported in PubChem BioAssay AID1619 (SRMLSC, 2009).
Out of some 220,000 compounds screened, about 830 (0.38%) were called active. The list is a sample of the results. Entries with a potency or affinity are not part of this list. A number with no mark means an inactive call.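 The calls were made as follows: active = compound inhibiting the enzyme by more than half at any dose during confirmatory dose-response retesting; inconclusive = strong single-dose inhibitors picked by rank but not retested; inactive = the rest.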

Target: Leucine aminopeptidase (Plasmodium falciparum (isolate 3D7)) (UniProt Q8IL11)
Experiment: P. falciparum M17LAP inhibitors, primary screen, biochemical, fluorogenic H-Leu-NHMec substrate, 1536-well (AID 1619);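 also: plate controls were full reaction with DMSO carrier for no effect and no enzyme background for full effect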
Details: recombinant M17LAP, H-Leu-NHMec fluorogenic kinetic assay; at 30 µM; hits give high values

Leucine aminopeptidase (Plasmodium falciparum (isolate 3D7)), sequence (Q8IL11 whole entry, looked up): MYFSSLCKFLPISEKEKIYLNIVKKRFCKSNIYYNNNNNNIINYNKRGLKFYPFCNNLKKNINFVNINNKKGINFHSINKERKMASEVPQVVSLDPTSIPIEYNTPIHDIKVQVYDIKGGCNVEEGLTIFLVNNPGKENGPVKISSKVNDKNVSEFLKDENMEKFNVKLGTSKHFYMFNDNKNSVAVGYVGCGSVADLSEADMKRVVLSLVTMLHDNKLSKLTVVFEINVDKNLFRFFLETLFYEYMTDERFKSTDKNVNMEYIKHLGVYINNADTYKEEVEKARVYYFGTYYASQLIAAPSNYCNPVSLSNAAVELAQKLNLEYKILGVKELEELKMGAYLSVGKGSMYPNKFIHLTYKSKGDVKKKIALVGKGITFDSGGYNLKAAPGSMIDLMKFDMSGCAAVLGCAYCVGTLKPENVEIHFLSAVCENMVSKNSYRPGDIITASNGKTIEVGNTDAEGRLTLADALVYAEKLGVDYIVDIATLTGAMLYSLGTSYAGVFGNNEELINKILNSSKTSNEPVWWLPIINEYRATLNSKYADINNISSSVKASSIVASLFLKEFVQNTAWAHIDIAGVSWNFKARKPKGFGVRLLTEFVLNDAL

SMILES | inhibition [%]
Cc1c(-c2nnc(-c3ccc(C(F)(F)F)cc3)o2)cnn1-c1ccccc1 | -4.2
CC(=C\c1ccccc1)/C=C1/SC(=O)N(CCCC(=O)Nc2ccc(C(=O)O)cc2)C1=O | 52.8
CC(/C=C1\SC(=S)N(CC(=O)O)C1=O)=C\c1ccccc1 | 19.7
CC(=O)Nc1sc2c(c1C#N)CCC(C)C2 (stereo unspecified) | -3.55
CCCC1CCc2c(sc(NC(=O)OCC)c2C#N)C1 (stereo unspecified) | -10
Cc1cc(C(=O)Nc2sc3c(c2C#N)CCC(C(C)(C)C)C3)no1 (stereo unspecified) | -3.46
CN1CCN(CC(=O)Nc2sc3c(c2C#N)CCC(C(C)(C)C)C3)CC1 (stereo unspecified) | -2.54
CCCn1ncc(CN2CCN(Cc3ccsc3)C(CCO)C2)c1C (stereo unspecified) | -4.96
Cc1ccc(Nc2ccc(-n3ccnc3)nn2)cc1C | 1.15
CCCCNC(=O)N1CCN(C(=O)C2CCCO2)CC1 (stereo unspecified) | -0.24
C=C(C)COc1ccc2oc(C)c(C(=O)OCCOC)c2c1 | -2.33
CCCCOc1ccc(N(CC(=O)NCC2CCCO2)C(=O)CCC(=O)Nc2nccs2)cc1 (stereo unspecified) | -11.6
CCOc1ccc(NC(=O)C2CC(=O)NC(N3CCc4ccccc43)=N2)cc1 (stereo unspecified) | 13.4
Nc1cc(=O)[nH]c(SCC(=O)Nc2ccc(F)c(Cl)c2)n1 | 45.2
CCCC(=O)Nc1ccc2c(c1)c1ccccc1n2CC | -0.99
CCn1c2ccccc2c2cc(NC(=O)CC(C)=O)ccc21 | -12.3
CCC(=O)Nc1ccc(Br)c(Cl)c1 | -2.61
O=C(CSc1nccc(-c2cccs2)n1)Nc1ccc(F)c(Cl)c1 | 8.92
O=C(CSc1nccc(=O)[nH]1)Nc1ccc(F)c([N+](=O)[O-])c1 | 31.4
CN(C)S(=O)(=O)c1cccc(NC(=S)NCCCn2ccnc2)c1 | 2.61
Cn1nnc2cc(C(=O)N3CCC(c4ccccc4)C3)ccc21 (stereo unspecified) | 9.75
O=C(COc1ccc(/C=N/NC(=O)c2ccc(O)cc2)cc1)Nc1cccc([N+](=O)[O-])c1 | -2.3
CNC(=S)Nc1cccc(Cl)c1C | 0.94
CCn1c(Cc2ccccc2)nnc1SCc1ccc([N+](=O)[O-])cc1 | -12

SMILES | inhibition [%]
CC(=O)c1cccc(N=Nc2c(C)[nH]c3ccccc23)c1 | -8.29
Oc1[nH]c2ccccc2c1N=Nc1ccc(F)cc1 | 26.1
Oc1[nH]c2ccccc2c1N=Nc1ccccc1 | 7.84
Cc1[nH]c2ccccc2c1N=Nc1cc(C(=O)O)cc(C(=O)O)c1 | 21.5
COc1cccc(CNC(=O)CCC2CCCN(Cc3cc4ccccc4o3)C2)c1 (stereo unspecified) | -1.88
O=c1cc(Cc2ccccc2)[nH]c(=S)[nH]1 | 0.4
Cc1nnc(SCc2cc(=O)[nH]c(=S)[nH]2)s1 | 27.4
O=C(NC1CCS(=O)(=O)C1)c1cn(-c2ccccc2)nc1-c1ccccc1 (stereo unspecified) | -4.23
Cc1cc(C)nc(N2CCCC(C(=O)NC(C)CCc3ccco3)C2)n1 (stereo unspecified) | 2.6
CC(OC(=O)CCCc1nc2ccccc2s1)C(=O)NC(N)=O (stereo unspecified) | -1.53
Cc1ccccc1S(=O)(=O)c1cc(C#N)c(=O)[nH]c1N | -8.15
COc1ccc(N(CC(=O)NCc2ccccc2)S(=O)(=O)c2c(C)noc2C)cc1 | -3.73
CCOc1ccc(NC(=S)NCc2nc3ccccc3[nH]2)cc1 | -5.56
Cc1ccc(-c2ccc(/C=N/N3C(=O)C4C5C=CC(CC5)C4C3=O)o2)c([N+](=O)[O-])c1 (stereo unspecified) | 5.1
O=C(O)CC1S/C(=N/N=C/c2ccc(-c3ccc(Cl)cc3[N+](=O)[O-])o2)NC1=O (stereo unspecified) | 31.2
COc1cc(-c2cc(C(=O)Nc3nc4ccccc4s3)c3ccccc3n2)cc(OC)c1OC | 4.34
c1ccc(CN2c3ccccc3-c3nc4ccccc4n3C2c2ccccn2)cc1 (stereo unspecified) | 1.51
COCCOC(=O)C1=C(C)NC(=O)NC1/C=C/c1ccccc1 (stereo unspecified) | 0.26
N#C/C(=C/c1ccc(F)cc1)S(=O)(=O)c1ccccc1 | -4.38
Cc1cc(C)c(/C=C(\C#N)S(=O)(=O)c2ccccc2)[nH]1 | -7.74
COc1cccc(OCCn2cccc2/C=C2/C(=N)N3OC(C)=CC3=NC2=O)c1 | 0.81
CC1=CC2=NC(=O)/C(=C\c3cccn3CCOc3ccccc3)C(=N)N2O1 | 8.69
Cc1nn(-c2ccccc2)c(C)c1C(=O)NCc1ccc(F)cc1 | -15.7
FC(F)(F)c1cnc(-c2cnc(-c3cccnc3)nc2)c(Cl)c1 | 1.19

SMILES | inhibition [%]
c1coc(-c2nc(-c3ccco3)c(-c3ccco3)nc2-c2ccco2)c1 | 48.1
c1coc(-c2ncc[nH]2)c1 | -2.51
COc1ccc(/C=N/N2CCN(c3ccncc3S(=O)(=O)N3CCCCC3)CC2)cc1 | 0
Cc1cc(C(=O)COC(=O)c2cccnc2Cl)c(C)n1-c1c(C)n(C)n(-c2ccccc2)c1=O | 10.5
Cc1cc(C(=O)OCC(N)=O)c(C)n1-c1ccccc1 | 3.65
CCOc1ncccc1C(=O)OCC(=O)c1cc(C)n(Cc2ccco2)c1C | 6.52
CCCn1c(C)cc(C(=O)COC(=O)c2nccnc2N)c1C | 6.47
COc1ccc(Nc2nc(N)nc(CN3CCC(Cc4ccccc4)CC3)n2)cc1 | -2.44
CCOC(=O)CC(=O)CSc1n[nH]c(=O)[nH]c1=O | -5.31
CCn1c(SCC(=O)O)nnc1-c1ccccc1OC | -7.5
C=CCn1c(SCC(=O)c2ccc(O)c(O)c2)nnc1-c1cccnc1 | 22.5
C=CCn1c(SCC(=O)c2ccc(OC)cc2)nnc1-c1cc2cccc(OC)c2o1 | 3.95
CCn1c(SCC(=O)C(C)(C)C)nnc1-c1ccccc1OC | 6.79
CCC(=O)Nc1ccc(C(=O)NNC(=O)C(c2ccccc2)c2ccccc2)cc1 | 5.41
O=C(CNC(=O)c1ccc([N+](=O)[O-])cc1)N/N=C\c1ccc(OC(=O)c2ccccc2)cc1 | -2.63
COc1ccc(S(=O)(=O)NCCc2ccccc2)cc1 | -1.2
Cc1nn(C)cc1/C=N/NC(=O)Cn1cncn1 | 0.36
C=CCN1C(=O)CC(C(=O)NC)SC1=Nc1ccc(C(=O)OCC)cc1 (stereo unspecified) | 4.4
CC(=O)Nc1c(C(=O)N2CCN(c3ccccn3)CC2)cnn1-c1ccc(C)cc1 | 11
CC1=CC(C)C2C(=O)N(O)C(=O)C2C1 (stereo unspecified) | 1.69
CN(c1ccc(F)cc1)S(=O)(=O)c1ccc(Cl)c(C(=O)OCC(=O)NCc2ccco2)c1 | 4.4
COc1ccc(S(=O)(=O)/N=C2/NC(=O)/C(=C\c3ccco3)S2)cc1 | 22.2
COc1ccc(Nc2nc3ccccc3nc2NS(=O)(=O)c2cccs2)cc1 | 9.26
COc1ccc(NS(=O)(=O)c2cccs2)c(OC)c1 | -8.72

SMILES | inhibition [%]
NC1=NC(=O)/C(=C\c2ccco2)S1 | 25.9
O=C1CN(C(=O)CCN2CCOCC2)C(c2ccccc2)c2cc(Br)ccc2N1 (stereo unspecified) | 8.27
Cc1cc(/C=C2/C(=O)NN(c3ccccc3)C2=O)c(C)n1-c1ccc(O)cc1 | -3.4
Cc1cc(C=O)c(C)n1-c1ccc(Cl)c(C(=O)O)c1 | 14.1
CCCC(C)c1nnc(NC(=O)C(=O)OCC)s1 (stereo unspecified) | 2.47
O=C(NNS(=O)(=O)c1ccccc1)c1cccnc1 | 1.34
O=C(NC(=S)NNS(=O)(=O)c1ccc(Cl)cc1)c1cccnc1 | 20
O=C(NNC(=S)NC(=O)c1ccccc1[N+](=O)[O-])c1ccccc1[N+](=O)[O-] | 51.9
O=C(NC(=S)NNS(=O)(=O)c1ccccc1)c1ccc([N+](=O)[O-])cc1 | 21.4
CCOC(=O)C1C(=O)C=C(Nc2ccccc2F)CC1c1ccccc1 (stereo unspecified) | 10.8
CCOC(=O)C(C(=O)OCC)N(C#N)c1nc(OC)nc(N(C)C)n1 | 3.46
O=Cc1cccc(Oc2ncccn2)c1 | 3.35
CCOC(=O)N1CCC(Nc2c(NCCCN(CC)CC)c(=O)c2=O)CC1 | -6.21
O=C1CCC(=O)N1c1cccc(OS(=O)(=O)c2ccccc2)c1 | 10.4
Cc1cc(C(F)(F)F)n2nc(-c3cnn(C)c3C(F)(F)F)c(Br)c2n1 | 4.73
O=C(NCc1ccccc1)N[C@@H](Cc1ccccc1)C(=O)O | 27.9
O=C(Cc1ccccc1)N[C@@H](Cc1ccc(O)cc1)C(=O)O | 7.55
NS(=O)(=O)c1ccc(NC(=O)N[C@@H](Cc2ccccc2)C(=O)O)cc1 | 9.55
COC(=O)[C@H](Cc1ccccc1)NC(=O)NCc1cccs1 | 7.7
COc1ccccc1Nc1nc2ccc(C)cc2cc1C#N | 5.31
COc1ccc(N2CCN(c3nc4ccccc4n3CC(=O)c3ccccc3)CC2)cc1 | 12.7
Cc1ccc(S(=O)(=O)/C=C2\NC(=O)CS2)cc1 | 34.6
O=C1CS/C(=C/C(=O)c2cccc(Cl)c2)N1 | 16
O=C(O)c1ccc(/C=N/NC(=O)c2cc(-c3cccs3)nc3ccccc23)cc1 | -43.1
